# Only some compounds are listed: those with a hit (about 7.4% of all), similar ones and a draw of the others.
# ELG1 genotoxic: induces genotoxicity in HEK293T cells with luciferase-tagged ELG1; AID 504466; HEK293T ELG1-luciferase reporter, luminescence, 16 h; Potency, µM (highest dose often 46 µM), without a hit: top-dose activity change, positive = activation, most hits filed as activators; actives 1.3% (n = 330,000); further: % of control where 0% means no effect; nearly all actives have a fitted effect of over 60% in size
#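 After overnight (16 hr) compound treatment at 37 °C, ELG1-luciferase HEK293T cells were lysed with ONE-Glo; luminescence quantified 30 min later at room temperature.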
# FLuc counter: counter-screen for miR-21 project: firefly luciferase inhibitors or activators; purified FLuc, Km substrates, luminescence inhibition; Potency, µM (top dose mostly 57.5 µM), for inactives: top-dose activity change, negative = inhibition, usual class: inhibitors; actives 6.9% (n = 360,000);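 further: plate controls were vehicle for no effect and reference inhibitor for full effect; nearly all actives have a fitted effect of over 55% in size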
# Target sequence (P08659 whole entry, looked up): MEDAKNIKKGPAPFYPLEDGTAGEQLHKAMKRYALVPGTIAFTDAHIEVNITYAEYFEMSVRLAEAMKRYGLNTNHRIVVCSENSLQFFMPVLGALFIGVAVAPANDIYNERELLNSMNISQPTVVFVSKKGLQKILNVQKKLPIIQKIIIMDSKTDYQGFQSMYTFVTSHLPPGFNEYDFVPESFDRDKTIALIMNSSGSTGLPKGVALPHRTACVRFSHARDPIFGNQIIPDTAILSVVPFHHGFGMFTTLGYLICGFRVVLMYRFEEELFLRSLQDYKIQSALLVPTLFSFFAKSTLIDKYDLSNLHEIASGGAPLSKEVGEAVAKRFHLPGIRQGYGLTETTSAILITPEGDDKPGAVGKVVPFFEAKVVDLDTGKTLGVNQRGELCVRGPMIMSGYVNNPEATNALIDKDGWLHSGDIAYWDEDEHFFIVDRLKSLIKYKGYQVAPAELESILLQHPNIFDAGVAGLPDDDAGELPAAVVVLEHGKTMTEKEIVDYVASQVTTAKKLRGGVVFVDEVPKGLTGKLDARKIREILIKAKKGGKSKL
#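 Biochemical qHTS of compounds, final roughly 60 µM downward over six points, against 10 nM purified firefly luciferase using Km concentrations of substrates (10 uM D-luciferin, 10 uM ATP) in Tris acetate pH 7.5 buffer; luminescence output.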
# Rab9 promoter act: Rab9 promoter activation; AID 485297; Potency, µM (top dose mostly 9.22 µM), for the others: top-dose activation, negative = inhibition, most hits filed as activators; Huh7 Rab9 promoter-luciferase reporter, luminescence, 24 h; actives 2.8% (n = 320,000); further: % of control where 0% means no effect; nearly all actives have a fitted effect of over 60% in size
#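 Huh7 reporter line, Rab9 promoter upstream of luciferase. Compound exposure 24 h at 37 °C in reduced-serum medium with 10% FBS. Read-out: luminescence.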
# p53 reactivation: mutant p53 re-activation in reporter cells | H1299 p53-A138V BP100-luciferase reporter, luminescence, 24 h | Potency, µM (titrated, usually from 92.2 µM), without a hit: at the highest dose activity change, positive = activation, actives largely listed as activators | actives 0.063% (n = 320,000); further: % of control where 0% means no effect; nearly all actives have a fitted effect of over 45% in size
#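 p53-null H1299 cells stably carrying temperature-sensitive p53-A138V and a BP100-luciferase reporter were pinned with compounds (4-point, 1:5 series) and held 24 hrs at 37 deg C. Luminescence was read 10 min after detection reagent.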
# SMN2 splice up: SMN2 splice variant enhancement. actives 2.8% (n = 210,000). AID 1458. HEK293 SMN2-luciferase splicing reporter, luminescence, 30-36 h. Potency, µM (doses to about 46.1 µM), for the others: top-dose activity change, positive = activation, usual class: activators; further: % of control where 0% means no effect; nearly all actives have a fitted effect of over 55% in size
#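 qHTS luciferase splicing reporter: luminescence rises when SMN2 exon 7 is included in transfected HEK293 cells. Compound exposure lasted 30-36 h at 37C, with 4.5 mM final sodium butyrate as control, followed by a ONE-Glo read.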
# NPC1 promoter act: NPC1 promoter activation; Huh7 NPC1 promoter luciferase reporter, 24 h; Potency, µM (titrated, usually from 9.22 µM), inactives show top-dose activation, most hits filed as activators; actives 2.4% (n = 320,000); further: % of control where 0% means no effect; nearly all actives have a fitted effect of over 60% in size
#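 Luminescence read-out of NPC1 promoter-driven luciferase in stably transfected Huh7 cells; compounds delivered in DMSO and left 24 h at 37C, 5% CO2, qHTS titration format.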
# Starred values were filed as active, the others as inactive; ? = inconclusive; nt = no result shown; [ ] = dose if it differs, or a comment. The call rests on the fitted dose curve; in most records, active means well fitted curve in the direction sought with a large enough effect; inconclusive means small, poorly fitted or top-dose-only effect, or another doubt; inactive means no such curve, though single readings can be large; an effect the other way counts as inactive or inconclusive. Potency means the concentration at half of the fitted maximal effect.
SMILES,ELG1 genotoxic,FLuc counter,Rab9 promoter act,p53 reactivation,SMN2 splice up,NPC1 promoter act
CC(NS(=O)(=O)c1cccc(Cl)c1)C(=O)Nc1ccc(-c2nc3ccccc3s2)cc1 (centres undefined),?,17µM*,2.8µM*,14%,20µM*,?
Cc1ccc(NC(=O)c2ccc3nsnc3c2)c(Cl)c1,?,1.5µM*,0.32µM*,?,nt,0.5µM*
CC(=O)c1cccc(OCc2cc(C(=O)N3CCC(N4CCCCC4)CC3)no2)c1,3%,1%,-2%,-15%,nt,-3%
CCOc1cc2sc(N3CCC(C(=O)Nc4ccccc4C(=O)OC)CC3)nc2cc1Br,nt,-2%,nt,nt,8%,nt
C/C(=N\NC(=O)c1ccccc1NC(=O)c1ccc(Cl)cc1)c1ccncc1,-23%,0.027µM*,?,-10%,-60%,?
O=c1cc(C(F)(F)F)nc(SC/C=C/c2ccccc2)[nH]1,0%,-16%,4%,?,nt,-5%
CN1CCN(c2ncc3nc(-c4ccccc4)c(=O)n(-c4ccccc4)c3n2)CC1,nt,nt,nt,nt,-8%,nt
CCOc1cccc2cc(C(=O)NC(C)c3ccccc3)c(=N)oc12 (centres undefined),-2%,1%,3%,5%,nt,0%
Cc1cc(C)c(NC(=O)CSc2nccn2Cc2ccco2)c(C)c1,nt,17µM*,nt,nt,nt,nt
CCC(=O)Nc1cccc(NC(=S)NC(=O)c2ccccc2Cl)c1,-1%,?,3.5µM*,10%,-5%,?
COc1ccc2[nH]c(C(=O)NCc3ccccc3)cc2c1,-8%,-19%,1%,4%,nt,-3%
Cc1cc2c(NCCc3ccccc3)ncnc2s1,?,12µM*,-7%,nt,nt,-7%
O=C(Nc1nccs1)c1ccc(N2CCOCC2)c([N+](=O)[O-])c1,?,12µM*,2.2µM*,7%,nt,1.8µM*
O=C(NCCc1ccccc1)Nc1cccc(Cl)c1,8%,17µM*,?,?,21%,?
CCC/C=C(\CCC)C(NS(=O)(=O)c1ccccc1)c1ccc(C(F)(F)F)cc1 (centres undefined),nt,nt,nt,nt,-17%,nt
O=C(CSc1nc2ccccc2o1)c1ccc2c(c1)OCCO2,?,8.5µM*,?,?,-1%,28%
COc1ccc(/C=N/Nc2snc(SC)c2C#N)cc1OC,16%,2.1µM*,2.8µM*,3%,?,2.8µM*
O=C1CCC(/C=C/c2ccccc2)=NN1,16%,-13%,9%,20%,11%,-15%
COc1cc(O)c2c(=O)cc(-c3ccc(OC)c(-c4c(O)cc(O)c5c(=O)cc(-c6ccc(O)cc6)oc45)c3)oc2c1,nt,nt,nt,nt,5%,nt
Cc1ccc(OC(=O)c2oc3ccc(F)cc3c2C)c(C)c1,14%,7.6µM*,8%,0%,17%,22%
O=C(Nc1ccn(Cc2ccc(Cl)cc2)n1)c1ccccc1,?,11µM*,3.5µM*,3%,13µM*,?
Cc1c(C(=O)NCc2cccs2)oc2ccc(Br)cc12,18µM*,19µM*,14%,17%,-20%,1%
COc1ccc(-n2nc(C(=O)NCC(=O)N3CCN(c4ccccc4F)CC3)c3ccccc3c2=O)cc1,7%,0.34µM*,?,27%,nt,?
O=C(Nc1ccc2c(c1)OCO2)OCc1ccccc1,?,6µM*,1.3µM*,?,20µM*,1.6µM*
CC(=O)c1cnc(Nc2ccc(C)cc2)s1,?,?,?,18%,?,23%
SMILES,ELG1 genotoxic,FLuc counter,Rab9 promoter act,p53 reactivation,SMN2 splice up,NPC1 promoter act
CCCCOC(=O)c1cccc(NC(=O)/C=C/c2ccccc2Cl)c1,nt,6.7µM*,nt,nt,1.4µM*,nt
Cc1ccc(CNC(=O)[C@H](C)[C@@H]2C[C@@]2(C)[C@@H](NC(=O)OCc2ccccc2)c2ccccc2)o1,nt,nt,nt,nt,-4%,nt
O=C(Nc1cccnc1)c1coc(=O)c2ccccc12,1%,1%,-1%,-5%,-4%,-10%
C[N+](C)(N)Cc1csc(-c2ccc(Cl)cc2)n1,nt,nt,nt,nt,-6%[9.22 µM],nt
COc1ccc(N2CCN(C(=O)COc3ccc4ccccc4c3)CC2)cc1,0%,-2%,-1%,6%,1%,-3%
CC1CCc2sc(C(=O)NCCCn3ccnc3)cc2C1 (centres undefined),-10%,1%,-2%,14%,nt,1%
Nc1nc(CSC(=S)N2CCOCC2)nc(Nc2ccccc2)n1,21µM*,13µM*,3.5µM*,?,11µM*,?
NCCCCNS(=O)(=O)c1cccc2c(Cl)cccc12,nt,nt,nt,nt,-16%,nt
CCOc1cc(/C=C2/COc3ccccc3C2=O)ccc1OCC(=O)N(C)C,-14%,-13%,1%,-9%,-54%,-8%
COc1ccc(Oc2ncc3nc(CCc4ccccc4)c(=O)n(C)c3n2)cc1,nt,nt,nt,nt,-6%,nt
C=CCn1c(C)cc(C(=O)CSc2nc3ccccc3o2)c1C,1.6µM*,1.9µM*,?,nt,?,0.63µM*
O=C(Nc1ccc(Cl)cc1)c1cc(-c2cccs2)on1,?,?,5%,0%,nt,2%
CC(=C\c1ccccc1)/C=C1/SC(=S)N(CCCC(=O)O)C1=O,-1%,27µM*,-20%,-16%,nt,-15%
Cc1ccc(Nc2nnc(SCC(=O)c3ccc(O)cc3O)s2)cc1,2%,11µM*,-1%,14%,nt,-2%
COc1ccc(-c2cn3cc(Cl)ccc3n2)cc1OC,?,7.6µM*,?,15%,11µM*,16%
CCOc1cc(CNC(=O)c2ccc3c(c2)N(C)C(=O)C2CCCCN32)ccc1OC (centres undefined),nt,4%,nt,nt,nt,nt
COc1cccc(NC(=O)c2ccccc2Oc2ccccc2)c1,-5%,-1%,7%,nt,nt,0%
O=C(Oc1ccc(-c2cnc3ccccc3n2)cc1)c1ccc(Cl)c([N+](=O)[O-])c1,8.2µM*,?,3%,?,?,12%
Cc1ccc(-c2nc3ccccc3s2)cc1NC(=O)c1cc(-n2cnnc2)ccc1Cl,?,1.5µM*,5%,26%,4%,-29%
CSc1nsc2nc(=O)c(/C=C3\C(C)=Nc4ccccc43)c(N)n12,-5%,15µM*,22%,?,7%,9%
CCCCCCCCSc1nnc(-c2ccc(OC)cc2)o1,-1%,1%,1%,2%,-15%,-2%
CCOC(=O)c1sc(-c2ccccc2)nc1C,?,13µM*,17%,4%,9%,-7%

# Source: PubChem (National Center for Advancing Translational Sciences (NCATS))
